# The full list was thinned out, with hits kept by preference.
# Dicer processing – human Dicer pre-microRNA cleavage inhibition. Q9UPY3. cat-ELCCA pre-miR-21 Dicer processing, chemiluminescence; active compounds read high. z-score at 25 µM. 6% of 47,000 active. AID 1347074; in the data active = z-score above about 3, passing the limit was not always enough;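 also: higher signal means more uncleaved substrate so more Dicer inhibition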
# A number is an active result; . = inactive.
SMILES,Dicer processing
CC(C)(C)OC(=O)/C(C#N)=C/c1ccc([N+](=O)[O-])cc1,.
Cc1sc2nc(SCCCC(=O)NCCO)nc(N)c2c1C,.
COc1ccccc1CN1CCN(Cc2ccc3c(c2)OCO3)CC1,4.21
Cc1nnc(SCC(=O)Nc2ncc3c(n2)CC(c2ccco2)CC3=O)s1 (stereo not given),.
CCCCCOC(=O)Cn1nnc2sc3c(c2c1=O)CCC(C)C3 (stereo not given),3.5
O=C(Cn1nc(C(F)(F)F)c2c1CCCC2)NCc1cccs1,.
Cc1ccc(OCCN2C(=O)C(=O)c3cc(C)ccc32)cc1,3.13
CC1CCC2C(=O)N(c3ccc(Cl)cc3)C(=O)C2C1 (stereo not given),.
Cc1cc(=O)[nH]c(SCC(=O)N(c2ccccc2)c2ccccc2)n1,.
COc1ccc(Cl)cc1NC(=O)C(=O)NCC1CCCO1 (stereo not given),.
CCCOC(=O)C1=C(C)NC2=C(C(=O)CC(C)(C)C2)C1c1cc(Br)c(O)c(OC)c1 (stereo not given),.
CCOC(=O)NC(=S)NCCc1ccccn1,.
NN=C1c2cc([N+](=O)[O-])ccc2-c2ccc([N+](=O)[O-])cc21,.
Cc1ccc2ccc(C(Nc3ccccn3)c3ccc(N(C)C)cc3)c(O)c2n1 (stereo not given),4.36
CC(C)N(Cc1ccc(N(C)C)cc1)S(=O)(=O)c1cccc(C(F)(F)F)c1,.
COc1ccc2oc(-c3ccc(C)c(N)c3)nc2c1,.
COCc1[nH]nc2c1C1(CCN(C(=O)c3ccccc3)CC1)C(C#N)=C(N)O2,.
CC1=C(C(=O)OC2CCCC2)C(c2cccc3ccccc23)C2=C(CCCC2=O)N1 (stereo not given),.
CCOC(=O)C(/C=N/Nc1ccccc1)C(=O)OCC,.
CCc1cccc(C)c1NC1=NCCC(=O)S1,.
O=C(CNc1cc(C(F)(F)F)cc(C(F)(F)F)c1)c1ccc(Cl)cc1,.
CN(C)c1ccc(/C=C2\C(=O)Nc3ccccc32)cc1C#N,.
O=S(=O)(O/N=C1\CCSc2ccc(F)cc21)c1ccc(Cl)cc1,.
CN1CCN(c2nc3c(c(=O)n(C)c(=O)n3C)n2Cc2ccccc2Cl)CC1,4.2
Cc1ccc(C(=O)CC2(O)C(=O)Nc3ccc(C)cc32)c(C)c1 (stereo not given),.
SMILES,Dicer processing
O=C(c1cc(Cl)cc(Cl)c1)c1cc(Cl)cc(Cl)c1,.
O=C(Oc1c(Br)cc(C(F)(F)F)cc1[N+](=O)[O-])c1ccccc1Cl,.
CC(=O)ON1C(=O)c2cccc3cccc(c23)C1=O,.
CCOC(=O)C1=C(C)Nc2nnnn2C1c1ccccc1Cl (stereo not given),.
COc1ccc(C2/C(=C(\O)c3ccc(C)cc3)C(=O)C(=O)N2CCCN(C)C)cc1 (stereo not given),.
CSC(=Nc1ccccc1F)N1CCCCC1,4.81
C/C(=N/NC(=O)c1ccccc1)C(=O)O,3.29
Cc1ccc(NC(=S)NNS(=O)(=O)c2cc(C(F)(F)F)cc(C(F)(F)F)c2)cc1C,.
Cc1ccc(-c2csc(NC(=O)C3C4C=CC(O4)C3C(=O)O)n2)cc1 (stereo not given),.
Cc1ccc2c(c1)C(=O)C(c1ccc3ccccc3n1)C2=O (stereo not given),.
CCCc1nc2sc3c(NCCN(C)C)ncnc3c2c2c1CCCC2,.
COC(=O)Cc1nc(NC(=O)C2CCC2C(=O)O)sc1C (stereo not given),3.33
Cc1ccc(CSC2=NCN(C(C)(C)CC(C)(C)C)CN2)cc1,.
COc1ccc(/C(O)=C2\C(=O)C(=O)N(CCN3CCNCC3)C2c2ccc(F)cc2)cc1 (stereo not given),.
CCOC(=O)NNC(=S)Nc1ccccc1OC,.
CCn1c(SCC(=O)c2ccccc2)nc2sc3c(c2c1=O)CC(C)(C)OC3,.
COC(=O)c1scc2c(N3CCC(n4cccc4)CC3)cc(C(F)(F)F)nc12,.
Cn1c(Cc2ccccc2)nc2c(c1=O)C1(CCCCC1)Cc1ccccc1-2,.
O=C1CSC(=O)N1c1ccc(OC(F)(F)F)cc1,.
COc1ccc(/C=C/C#N)c(Cl)c1OC,.
Cc1cc(C)n(-c2ccc(-n3c(C)ccc3C)cc2)n1,.
COc1ccc(CN2CCN(Cc3ccc4c(c3)OCO4)CC2)cc1OCc1ccccc1,.
COc1cccc(-c2cc(C(F)(F)F)n3nc(N)nc3n2)c1,.
S=C(NC1CCCCCCCCCCC1)NC1CC2C=CC1C2 (stereo not given),.
Cc1cc(C)c2c(N)c(C(=O)c3ccc(-c4ccccc4)cc3)sc2n1,.
SMILES,Dicer processing
Cc1cc(N2C(=O)CC3(CCCC3)CC2=O)ccc1Br,3.17
CN(C)S(=O)(=O)c1ccc(-c2cc(C(F)(F)F)on2)s1,.
Nc1nc(NCc2cccs2)nn1-c1ccccc1,4.3
Cc1ccc(S(=O)(=O)Nc2cnc3ccccc3c2)c(C)c1C,.
CCOC(=O)c1nnn(-c2nonc2N)c1CN(C)c1ccccc1,.
COCCOC(=O)c1c(C)oc2ccc(OCC(=O)OC)cc12,.
CCOc1ccc(NC2=NC(c3cc(OC)ccc3OC)n3c(nc(C)cc3=O)N2)cc1 (stereo not given),.
CC1=C(C(=O)OC2CCCCC2)C(c2ccccc2)C2=C(CC(C)(C)CC2=O)N1 (stereo not given),.
COc1ccc(-c2cc(-c3ccccc3O)[nH]n2)cc1OC,4.97
CC(C)C1Oc2ccccc2C2CC(c3ccccc3O)=NN21 (stereo not given),5.61
